Test [1] can be described thus: ATG_EGR_CIS: Attagene CIS-FACTORIAL HepG2 Assay for human Early Growth Response 1 (EGR1) (AID 2282938). As to conditions: HepG2 Attagene CIS-FACTORIAL EGR reporter mRNA; actives raise or lower the signal. An outline of the steps: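 Endogenous TF activity in HepG2 liver cells was gauged through cis-promoter reporter constructs transiently transfected. After 24 h dosing, reporter mRNA was quantified by RT-PCR and capillary electrophoresis, and curves fitted in both directions versus DMSO.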

Test [2] in a line: ATG_M_19_CIS: Attagene CIS-FACTORIAL HepG2 Assay for M19 Transcription Factor (Internal Marker) (AID 2282939). The note with it: HepG2 Attagene CIS-FACTORIAL M19 internal marker reporter; actives raise or lower the signal. The method, boiled down: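 Readout: fluorescent reporter-transcript fragments by capillary electrophoresis after RT-PCR. Human HepG2 liver cells carried transfected MRTU constructs reporting endogenous transcription-factor activity; exposure 24 h. Gain or loss of signal fitted relative to DMSO.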

Test [3] is described as follows: ATG_ERE_CIS: Attagene CIS-FACTORIAL HepG2 Assay for Estrogen Response Element (ERE) (AID 2282940). The note with it: HepG2 ERE cis-reporter, Attagene RNA transcript; actives raise or lower the signal. An outline of the steps: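 Readout: reporter mRNA induction by RT-PCR, FAM-labelled primer extension, HpaI digestion and capillary electrophoresis, 24 h after dosing transfected HepG2 cells. Endogenous transcription factors act on cis-element-regulated reporters. Gain or loss fitted against DMSO.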

Test [4] can be described thus: ATG_Ets_CIS: Attagene CIS-FACTORIAL HepG2 Assay for human Erythroblast Transformation Specific (ETS) (AID 2282941). The note with it: HepG2 ETS cis-reporter transcription, actives raise or lower the signal. The method, boiled down:
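RT-PCR/capillary electrophoresis fluorescence read-out of reporter mRNA; HepG2 transient multi-reporter transfection; 24 h compound exposure; gain or loss of signal fitted bidirectionally relative to DMSO.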

Test [5] deals with Hepatocyte nuclear factor 3-beta (Homo sapiens) (UniProt Q9Y261). The test can be described thus: ATG_FoxA2_CIS: Attagene CIS-FACTORIAL HepG2 Assay for human Forkhead box A2 (FOXA2) (AID 2282942). As to conditions: HepG2 cis-reporter transcription factor activity, 24 h; actives raise or lower the signal. The method, boiled down:
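Endogenous transcription factor activity was read in HepG2 cells carrying transiently transfected cis-promoter reporter units. After 24 h dosing, reporter mRNA was quantified by RT-PCR and capillary electrophoresis, and values fitted bidirectionally versus DMSO.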

Test [6] in a line: ATG_FoxO_CIS: Attagene CIS-FACTORIAL HepG2 Assay for human Forkhead box O (FoxO) (AID 2282943). The note with it: HepG2 Attagene cis-reporter, FoxO element, mRNA; actives raise or lower the signal. An outline of the steps:
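HepG2, transient MRTU transfection (cis element, endogenous TFs). Dose 24 h. TriZol RNA → oligo(dT) RT → PCR → 6-FAM primer extension → HpaI cut → CE. Gain/loss vs DMSO.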

Test [7] can be described thus: ATG_GATA_CIS: Attagene CIS-FACTORIAL HepG2 Assay for human GATA Binding Protein (AID 2282944). The note with it: HepG2 GATA cis-element reporter, Attagene multiplex mRNA; actives raise or lower the signal. An outline of the steps: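 Read-out: fluorescent reporter mRNA fragments resolved by capillary electrophoresis after RT-PCR. Human liver HepG2 cells carried transiently transfected cis-regulated reporter constructs; chemicals incubated 24 h; gain or loss of signal fitted relative to DMSO.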

Test [8] can be described thus: ATG_GLI_CIS: Attagene CIS-FACTORIAL HepG2 Assay for human Zinc Finger Protein GLI1 (AID 2282945). As to conditions: HepG2, Attagene cis-factorial reporter mRNA, GLI element; actives raise or lower the signal. An outline of the steps: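 Bidirectional curve fits relative to DMSO, using reporter mRNA levels from RT-PCR plus capillary electrophoresis. Cells were HepG2 transiently carrying cis-regulated reporter constructs, harvested 24 h after dosing.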

The nature of test [9]: ATG_GRE_CIS: Attagene CIS-FACTORIAL HepG2 Assay for human Glucocorticoid Response Elements (GRE) (AID 2282947). As to conditions: HepG2 GRE cis-reporter, Attagene multiplex mRNA; actives raise or lower the signal. An outline of the steps: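 Multiplexed cis-reporter mRNA induction, HepG2, 24 h post-dose. RT-PCR, FAM-labelled, HpaI-digested amplicons by CE. Bidirectional fit vs DMSO.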

The nature of test [10]: ATG_ISRE_CIS: Attagene CIS-FACTORIAL HepG2 Assay for human Interferon Regulatory Factor 1 (IRF1) binding to an Interferon-Stimulated Response Element (ISRE) (AID 2282948). As to conditions: HepG2 ISRE cis-reporter (Attagene), mRNA transcription readout; actives raise or lower the signal. The method, boiled down: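 Read-out: fluorescent RT-PCR products resolved by capillary electrophoresis, reporting endogenous transcription factor activity via ISRE-driven reporter mRNA in transfected HepG2 cells dosed for 24 h; gain or loss fitted relative to DMSO.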

Test [11] is described as follows: ATG_M_06_CIS: Attagene CIS-FACTORIAL HepG2 Assay for M06 Transcription Factor (Internal Marker) (AID 2282950). As to conditions: HepG2 Attagene CIS-FACTORIAL M06 internal marker reporter; actives raise or lower the signal. The method, boiled down:
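Terse: HepG2, transient MRTU transfection (FuGene 6), 24 h dosing; total RNA, oligo(dT) RT, PCR, FAM label, HpaI cut, capillary electrophoresis; bidirectional fit vs DMSO baseline; background-control endpoint.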

Test [12] has as its target Hepatocyte nuclear factor 6 (Homo sapiens) (UniProt Q9UBC0). As to the kind of experiment: ATG_HNF6_CIS: Attagene CIS-FACTORIAL HepG2 Assay for human Hepatocyte Nuclear Factor 6 (HNF6) (AID 2282952). As to conditions: HepG2 Attagene cis-factorial HNF6 reporter transcription; actives raise or lower the signal. An outline of the steps:
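Endogenous transcription factor activity in human HepG2 liver cells was captured through cis-regulated reporter constructs. After 24 h treatment, reporter mRNA was measured by RT-PCR with capillary electrophoresis, and activity was fitted in both directions relative to DMSO.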

The target in test [13] is Heat shock factor protein 1 (Homo sapiens) (UniProt Q00613). As to the kind of experiment: ATG_HSE_CIS: Attagene CIS-FACTORIAL HepG2 Assay for human Heat Shock Transcription Factor 1 (HSE) (AID 2282953). The note with it: HepG2 HSE cis-reporter, Attagene RNA transcription; actives raise or lower the signal. An outline of the steps:
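Read-out: fluorescence of reporter-specific RT-PCR fragments separated by capillary electrophoresis. HepG2 carrying transfected cis-element reporter units; 24 h dosing; activity fitted in both directions relative to DMSO baseline.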

A short description of test [14]: ATG_MRE_CIS: Attagene CIS-FACTORIAL HepG2 Assay for human Metal Responsive Element (MRE) (AID 2282954). The note with it: HepG2 MRE cis-reporter transcription, Attagene multiplex; actives raise or lower the signal. The method, boiled down:
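Multiplexed cis-reporter assay in human HepG2 liver cells, 24 h incubation with test chemical. Reporter transcripts measured by RT-PCR and capillary electrophoresis; values from bidirectional curve fitting versus DMSO.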

A short description of test [15]: ATG_PBREM_CIS: Attagene CIS-FACTORIAL HepG2 Assay for human Phenobarbital-responsive Enhancer Module (PBREM) (AID 2282955). The note with it: HepG2 PBREM cis-reporter, Attagene multiplexed transcription; actives raise or lower the signal. The method, boiled down: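 Fluorescence of labelled reporter cDNA fragments, resolved by capillary electrophoresis, gives mRNA induction in transfected HepG2 cells treated for 24 h; DMSO serves as negative control and baseline.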

Test [16] in a line: ATG_M_61_CIS: Attagene CIS-FACTORIAL HepG2 Assay for M61 Transcription Factor (Internal Marker) (AID 2282937). As to conditions: HepG2 Attagene CIS-FACTORIAL M61 internal marker reporter; actives raise or lower the signal. An outline of the steps: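 Cells were transfected with reporter units under cis-regulatory promoters, treated with chemicals for 24 h, then lysed for RNA. Reporter transcripts were quantified by RT-PCR and capillary electrophoresis, and activity was fitted bidirectionally against DMSO.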

Test [17] can be described thus: ATG_M_32_CIS: Attagene CIS-FACTORIAL HepG2 Assay for M32 Transcription Factor (Internal Marker) (AID 2282949).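 Also: background control marker of the multiplexed CIS panel rather than a real target.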 As to conditions: HepG2 Attagene cis-factorial M32 reporter, mRNA; actives raise or lower the signal. The method, boiled down: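 Using DMSO as baseline, bidirectional curve fits were applied to reporter mRNA signals. These came from transiently transfected HepG2 cells exposed for 24 h, with RNA analysed by RT-PCR, FAM primer extension, HpaI digestion and CE.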

Test [18] has as its target Hypoxia-inducible factor 1-alpha (Homo sapiens) (UniProt Q16665). As to the kind of experiment: ATG_HIF1a_CIS: Attagene CIS-FACTORIAL HepG2 Assay for human Hypoxia Inducible Factor 1 (HIF1A) (AID 2282951). As to conditions: HepG2 Attagene cis-factorial HIF1a reporter transcription; actives raise or lower the signal. An outline of the steps: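 Measures endogenous transcription-factor activity through cis-regulated reporter mRNA in HepG2. Cells dosed 24 h; transcripts quantified by RT-PCR with 6-FAM-labelled products separated by capillary electrophoresis; DMSO serves as negative control.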

Test [19] concerns the target Bile acid receptor (Homo sapiens) (UniProt Q96RI1). As to the kind of experiment: ATG_IR1_CIS: Attagene CIS-FACTORIAL HepG2 Assay for human Nuclear Receptor Subfamily 1 Group H Member 4 (NR1H4), IR1 submotif (AID 2282946). The note with it: IR1 reporter transcription, actives raise or lower the signal. An outline of the steps:
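HepG2 cells transiently transfected with multiplexed cis-element reporter units read endogenous transcription factor activity. After 24 h compound exposure, reporter mRNA was quantified by RT-PCR, fluorescent labelling, HpaI digestion and capillary electrophoresis; bidirectional fitting versus DMSO baseline.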

Activity calls are given as the source filed them. The calls were made as follows: active = hit-call score of the fitted dose curve at least 0.9, where 1 is the maximum; inactive = score below 0.9.

Heat shock factor protein 1 (Homo sapiens), sequence (Q00613 whole entry, looked up, the tested form may be a part): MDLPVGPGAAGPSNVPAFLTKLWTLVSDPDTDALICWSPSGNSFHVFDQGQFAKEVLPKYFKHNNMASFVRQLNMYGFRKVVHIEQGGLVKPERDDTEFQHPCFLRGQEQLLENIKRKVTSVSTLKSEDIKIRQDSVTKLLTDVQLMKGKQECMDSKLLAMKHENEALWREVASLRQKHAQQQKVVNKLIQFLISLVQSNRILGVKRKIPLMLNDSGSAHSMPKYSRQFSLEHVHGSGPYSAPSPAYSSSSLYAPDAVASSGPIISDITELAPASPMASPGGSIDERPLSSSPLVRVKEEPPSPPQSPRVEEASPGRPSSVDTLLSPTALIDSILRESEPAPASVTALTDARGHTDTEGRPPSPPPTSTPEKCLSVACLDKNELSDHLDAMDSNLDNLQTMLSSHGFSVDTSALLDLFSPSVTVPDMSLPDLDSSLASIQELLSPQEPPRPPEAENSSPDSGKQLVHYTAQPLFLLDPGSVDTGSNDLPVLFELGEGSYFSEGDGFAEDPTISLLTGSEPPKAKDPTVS
Hypoxia-inducible factor 1-alpha (Homo sapiens), sequence (Q16665 whole entry, looked up): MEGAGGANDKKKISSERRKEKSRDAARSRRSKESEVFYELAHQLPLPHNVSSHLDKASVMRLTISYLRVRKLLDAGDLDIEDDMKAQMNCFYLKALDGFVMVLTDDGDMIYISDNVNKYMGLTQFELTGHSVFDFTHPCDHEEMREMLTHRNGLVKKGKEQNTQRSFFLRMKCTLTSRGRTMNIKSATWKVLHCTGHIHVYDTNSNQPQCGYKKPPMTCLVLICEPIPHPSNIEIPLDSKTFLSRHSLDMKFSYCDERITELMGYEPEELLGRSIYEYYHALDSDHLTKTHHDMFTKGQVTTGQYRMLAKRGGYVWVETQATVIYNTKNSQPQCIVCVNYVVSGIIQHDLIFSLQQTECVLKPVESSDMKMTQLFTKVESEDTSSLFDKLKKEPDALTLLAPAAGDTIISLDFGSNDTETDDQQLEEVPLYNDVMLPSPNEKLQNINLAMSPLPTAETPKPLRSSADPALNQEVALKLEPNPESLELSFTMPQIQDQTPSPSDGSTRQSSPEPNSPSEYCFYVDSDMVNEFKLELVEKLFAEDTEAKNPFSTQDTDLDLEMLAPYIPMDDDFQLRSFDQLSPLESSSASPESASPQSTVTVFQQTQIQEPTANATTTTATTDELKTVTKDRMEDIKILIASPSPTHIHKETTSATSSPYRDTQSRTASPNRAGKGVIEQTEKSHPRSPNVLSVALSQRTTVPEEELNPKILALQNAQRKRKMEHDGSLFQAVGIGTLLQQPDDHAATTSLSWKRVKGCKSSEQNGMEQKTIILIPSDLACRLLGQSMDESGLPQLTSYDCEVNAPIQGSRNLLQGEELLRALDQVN
Hepatocyte nuclear factor 6 (Homo sapiens), sequence (Q9UBC0 whole entry, looked up): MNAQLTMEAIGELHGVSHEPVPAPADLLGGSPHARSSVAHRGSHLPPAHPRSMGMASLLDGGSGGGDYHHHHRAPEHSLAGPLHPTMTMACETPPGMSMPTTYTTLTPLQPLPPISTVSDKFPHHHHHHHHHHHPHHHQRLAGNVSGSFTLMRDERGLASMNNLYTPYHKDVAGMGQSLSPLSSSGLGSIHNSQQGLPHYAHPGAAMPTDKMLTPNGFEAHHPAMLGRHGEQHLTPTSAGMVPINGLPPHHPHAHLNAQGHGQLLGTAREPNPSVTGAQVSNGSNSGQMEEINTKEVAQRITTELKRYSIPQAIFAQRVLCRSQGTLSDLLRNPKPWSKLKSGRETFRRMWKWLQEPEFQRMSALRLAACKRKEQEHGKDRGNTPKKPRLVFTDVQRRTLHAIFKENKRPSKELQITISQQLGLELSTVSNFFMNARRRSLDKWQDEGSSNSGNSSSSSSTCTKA
Hepatocyte nuclear factor 3-beta (Homo sapiens), sequence (Q9Y261 whole entry, looked up): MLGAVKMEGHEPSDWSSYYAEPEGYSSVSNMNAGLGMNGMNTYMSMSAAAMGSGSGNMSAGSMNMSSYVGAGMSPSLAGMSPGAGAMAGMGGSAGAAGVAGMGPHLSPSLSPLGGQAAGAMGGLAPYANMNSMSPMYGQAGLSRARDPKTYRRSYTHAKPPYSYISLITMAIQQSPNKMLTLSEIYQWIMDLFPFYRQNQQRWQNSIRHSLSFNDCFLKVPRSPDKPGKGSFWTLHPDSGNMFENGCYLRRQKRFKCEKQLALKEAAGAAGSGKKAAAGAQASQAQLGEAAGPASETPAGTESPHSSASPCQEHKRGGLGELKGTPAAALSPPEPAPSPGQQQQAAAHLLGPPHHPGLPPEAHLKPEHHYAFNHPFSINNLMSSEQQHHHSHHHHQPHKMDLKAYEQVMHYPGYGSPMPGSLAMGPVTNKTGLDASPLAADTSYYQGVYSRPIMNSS
Bile acid receptor (Homo sapiens), sequence (Q96RI1 whole entry, looked up): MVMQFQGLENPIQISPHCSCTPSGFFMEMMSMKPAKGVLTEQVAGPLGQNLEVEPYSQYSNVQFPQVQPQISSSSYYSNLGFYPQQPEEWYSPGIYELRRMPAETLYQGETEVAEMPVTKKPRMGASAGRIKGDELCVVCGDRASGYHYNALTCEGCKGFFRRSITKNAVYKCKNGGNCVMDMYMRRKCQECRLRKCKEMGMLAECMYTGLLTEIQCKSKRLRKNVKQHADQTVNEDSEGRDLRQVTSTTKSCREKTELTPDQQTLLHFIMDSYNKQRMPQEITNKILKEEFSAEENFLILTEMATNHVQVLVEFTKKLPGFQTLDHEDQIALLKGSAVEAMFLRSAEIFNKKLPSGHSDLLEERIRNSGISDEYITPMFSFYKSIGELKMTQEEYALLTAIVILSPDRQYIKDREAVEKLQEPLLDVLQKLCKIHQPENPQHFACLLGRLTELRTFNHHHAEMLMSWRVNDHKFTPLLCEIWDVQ

As for `CC1=CCC(O)(C(C)C)CC1` (stereo unspecified), the compound was classed as inactive in test [1], in test [2], in test [3], in [4], in [5] and in test [6]. Besides, the outcome in [7], in [8], in [9], in [10], in test [11] and in [12] was inactive. In addition, the call in [13], in test [14] and in [15] was inactive.

`CNC[C@H](O)c1cccc(O)c1`: the compound was classed as inactive in test [16], in test [1], in test [2], in test [4], in test [5] and in [6]. Moreover, the result in test [7], in test [10], in [17], in [11], in test [12] and in test [14] was inactive. The outcome in test [15] was inactive.

For `CCN(CC)CCOC(=O)c1ccc(N)cc1`, the result in test [16], in test [1], in [2], in [4], in test [5] and in [6] was inactive. Besides, the call in test [7], in test [8], in [10], in test [17], in test [11] and in test [12] was inactive. Besides, the compound was called inactive in test [13] and in test [14].

Broadly, the AC50 is the concentration at which the activity in the assay is half-maximal. In the case of `O=C(COc1ccc(Cl)cc1)N1CCN(Cc2ccc3c(c2)OCO3)CC1`, the outcome in [16], in [2], in test [3], in test [5], in test [6] and in [7] was inactive. For the same compound, the outcome in [8], in test [17], in test [11], in [12] and in [15] was inactive. Moreover, the AC50 in test [1] is 32.1 µM (active); in test [10], 58 µM (active); in [18] it was 19.8 µM (active); in [13], 151 µM (active); in test [14], 74.6 µM (active).

For the compound `COc1ccc(Cl)cc1C`, the result in test [16], in [1], in test [4], in [5], in test [6] and in [7] was inactive. In addition, the compound was classed as inactive in test [9], in [10], in test [17], in [11], in [18] and in [12]. Besides, the call in [13] and in [14] was inactive.

On to `CC1(C)CCC(C)(C)c2cc(C(=O)Nc3ccc(C(=O)O)cc3)ccc21`, for which the compound was called inactive in test [16], in test [2], in test [3], in test [4], in test [5] and in test [6]. Further, the call in test [8], in [9], in [17], in test [11], in [12] and in test [15] was inactive. Also, the AC50 in test [1] is 63 µM (active); in test [19], 4.75 µM (active); in test [10], 100 µM (active); in test [18], 55.1 µM (active); in test [13], 157 µM (active); in test [14] it was 74.5 µM (active).

With `CCCCCCCCCOC(C)=O`, the call in test [16], in test [1], in test [2], in test [3], in [4] and in test [5] was inactive. The result in [6], in test [7], in test [8], in test [19], in test [9] and in test [10] was inactive. For the same compound, the call in test [17], in test [18], in test [12], in test [13] and in [14] was inactive.

`O=c1[nH]c(=O)n([C@H]2CCCO2)cc1F`: the compound was called inactive in [16], in test [1], in [4], in [5], in [6] and in test [7]. The compound was called inactive in test [8], in test [10], in [17], in [18], in test [12] and in [13]. Further, the outcome in test [14] and in test [15] was inactive.

The values above are taken from PubChem BioAssay (EPA / NIEHS).
